Test results: article PMC7862700, “An all-to-all approach to the identification of sequence-specific readers for epigenetic DNA modifications on cytosine”

What was measured:
Assay in all cases: DAPPL (digital affinity profiling via proximity ligation, sequencing); 10 mM Tris-HCl pH 7.5, 50 mM NaCl, 1 mM DTT, 4% glycerol, room temperature, 30 min; GST-TFs on glutathione beads, 16-mer random dsDNA library, 0.1% formaldehyde crosslink after washing; high values mean tight binding
Settings in all cases: protein: recombinant; tags: N-terminal GST; dsDNA, one strand shown
ELK1 = target: T1, ELK1 (Homo sapiens, UniProt P19419 1-428)
T1 sequence: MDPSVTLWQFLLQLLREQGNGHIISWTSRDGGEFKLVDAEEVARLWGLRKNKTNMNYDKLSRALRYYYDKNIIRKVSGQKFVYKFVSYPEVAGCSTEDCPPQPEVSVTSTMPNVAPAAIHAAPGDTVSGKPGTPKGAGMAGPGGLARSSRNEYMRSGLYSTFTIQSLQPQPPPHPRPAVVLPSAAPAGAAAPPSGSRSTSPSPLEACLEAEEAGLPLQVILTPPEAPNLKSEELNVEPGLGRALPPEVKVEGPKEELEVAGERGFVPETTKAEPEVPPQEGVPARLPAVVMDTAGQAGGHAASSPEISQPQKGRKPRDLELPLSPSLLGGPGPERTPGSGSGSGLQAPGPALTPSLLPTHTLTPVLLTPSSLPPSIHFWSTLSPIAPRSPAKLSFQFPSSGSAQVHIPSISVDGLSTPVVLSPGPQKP
Outline: (§1)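 Sequencing on an Illumina NextSeq500 followed washing, crosslinking with 0.1% formaldehyde, proximity ligation (BsaI/T4 ligase, 1 h, 37 °C) and PCR amplification of pools that had been incubated for 30 min at room temperature with 200 nmole of a random double-stranded 16-mer DNA library in Tris/NaCl/DTT/glycerol buffer. Each pool held DNA-barcoded human transcription factors, expressed in yeast as GST fusions and captured on glutathione beads, plus a tag-only sample. Binding signal is a hexamer's read frequency for a factor divided by its frequency in the tag-only sample.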

ERG = target: T2, ERG (Homo sapiens, UniProt P11308 1-479)
T2 sequence: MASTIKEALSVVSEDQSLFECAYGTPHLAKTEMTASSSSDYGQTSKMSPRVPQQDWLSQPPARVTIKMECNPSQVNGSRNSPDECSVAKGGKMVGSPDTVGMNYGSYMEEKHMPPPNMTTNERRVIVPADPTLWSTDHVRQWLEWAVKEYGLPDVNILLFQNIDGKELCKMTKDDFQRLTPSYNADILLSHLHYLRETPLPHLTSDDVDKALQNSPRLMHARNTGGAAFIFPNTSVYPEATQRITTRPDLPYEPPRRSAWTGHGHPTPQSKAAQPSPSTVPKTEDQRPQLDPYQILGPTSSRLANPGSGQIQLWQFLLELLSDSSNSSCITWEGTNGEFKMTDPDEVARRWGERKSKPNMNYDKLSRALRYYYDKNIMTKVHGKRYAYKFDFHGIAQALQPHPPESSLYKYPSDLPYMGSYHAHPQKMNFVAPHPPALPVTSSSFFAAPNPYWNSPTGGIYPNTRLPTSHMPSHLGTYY
Outline: as §1

ETV5 = ETV5 (Homo sapiens, UniProt P41161 1-510)
Outline: as §1

ELK4 = target: T3, ELK4 (Homo sapiens, UniProt P28324-2 1-405)
T3 sequence: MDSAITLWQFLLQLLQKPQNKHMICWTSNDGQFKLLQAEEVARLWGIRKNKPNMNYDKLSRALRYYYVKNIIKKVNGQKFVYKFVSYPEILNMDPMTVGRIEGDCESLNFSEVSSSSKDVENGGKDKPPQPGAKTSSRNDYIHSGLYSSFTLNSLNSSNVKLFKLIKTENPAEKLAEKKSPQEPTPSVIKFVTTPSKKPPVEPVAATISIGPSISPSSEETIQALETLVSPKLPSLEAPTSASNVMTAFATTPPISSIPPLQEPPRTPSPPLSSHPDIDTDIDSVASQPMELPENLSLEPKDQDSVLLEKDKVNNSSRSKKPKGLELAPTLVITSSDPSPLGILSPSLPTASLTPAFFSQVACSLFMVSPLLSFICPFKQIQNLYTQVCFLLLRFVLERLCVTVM
Outline: as §1

ETV2 = target: T4, ETV2 (Homo sapiens, UniProt O00321 1-342)
T4 sequence: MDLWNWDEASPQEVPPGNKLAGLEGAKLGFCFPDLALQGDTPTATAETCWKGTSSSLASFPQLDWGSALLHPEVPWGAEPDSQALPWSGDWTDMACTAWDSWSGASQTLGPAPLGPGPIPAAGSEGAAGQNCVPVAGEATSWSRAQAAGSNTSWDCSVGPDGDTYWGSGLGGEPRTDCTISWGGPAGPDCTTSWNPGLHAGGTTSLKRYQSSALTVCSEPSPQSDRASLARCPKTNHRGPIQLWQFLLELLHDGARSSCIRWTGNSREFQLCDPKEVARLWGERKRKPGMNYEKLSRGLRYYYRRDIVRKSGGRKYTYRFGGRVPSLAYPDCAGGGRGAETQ
Outline: as §1

ETV1 = ETV1 (Homo sapiens, UniProt P50549 1-477)
Outline: as §1

ETV3L = target: T5, ETV3L (Homo sapiens, UniProt Q6ZN32 1-361)
T5 sequence: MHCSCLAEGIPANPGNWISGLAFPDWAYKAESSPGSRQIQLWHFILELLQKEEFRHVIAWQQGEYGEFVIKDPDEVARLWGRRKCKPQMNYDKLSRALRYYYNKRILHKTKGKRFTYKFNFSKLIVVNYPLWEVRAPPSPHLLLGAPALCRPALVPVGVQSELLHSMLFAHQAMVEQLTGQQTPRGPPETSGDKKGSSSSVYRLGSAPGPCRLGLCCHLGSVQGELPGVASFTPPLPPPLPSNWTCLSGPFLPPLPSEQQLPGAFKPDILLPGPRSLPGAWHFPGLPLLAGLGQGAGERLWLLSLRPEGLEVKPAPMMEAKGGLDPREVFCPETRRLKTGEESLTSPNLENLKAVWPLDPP
Outline: as §1

ETS2 = target: T6, ETS2 (Homo sapiens, UniProt P15036 1-469)
T6 sequence: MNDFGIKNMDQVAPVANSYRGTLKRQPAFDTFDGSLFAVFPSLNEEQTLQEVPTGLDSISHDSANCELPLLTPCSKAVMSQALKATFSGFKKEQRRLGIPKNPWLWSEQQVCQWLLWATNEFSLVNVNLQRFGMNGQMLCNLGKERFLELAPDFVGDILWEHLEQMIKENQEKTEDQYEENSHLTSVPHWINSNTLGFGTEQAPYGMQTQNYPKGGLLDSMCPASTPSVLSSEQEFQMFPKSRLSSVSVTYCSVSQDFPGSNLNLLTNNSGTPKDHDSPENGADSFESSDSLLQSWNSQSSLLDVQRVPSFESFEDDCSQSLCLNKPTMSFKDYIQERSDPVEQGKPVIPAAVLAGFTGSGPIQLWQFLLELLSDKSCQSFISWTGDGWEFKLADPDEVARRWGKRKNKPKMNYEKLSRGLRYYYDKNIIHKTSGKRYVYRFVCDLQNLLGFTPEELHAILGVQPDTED
Outline: as §1

SPDEF = target: T7, SPDEF (Homo sapiens, UniProt O95238 1-335)
T7 sequence: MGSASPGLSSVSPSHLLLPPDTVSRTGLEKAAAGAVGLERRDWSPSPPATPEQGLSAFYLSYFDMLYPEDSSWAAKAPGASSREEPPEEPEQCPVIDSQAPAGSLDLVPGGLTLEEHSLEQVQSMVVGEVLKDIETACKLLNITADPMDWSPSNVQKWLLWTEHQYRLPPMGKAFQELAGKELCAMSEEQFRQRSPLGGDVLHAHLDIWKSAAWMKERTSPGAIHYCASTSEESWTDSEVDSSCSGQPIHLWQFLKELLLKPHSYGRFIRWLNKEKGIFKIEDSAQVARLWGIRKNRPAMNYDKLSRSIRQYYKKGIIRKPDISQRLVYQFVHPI
Outline: as §1

ETV7 = target: T8, ETV7 (Homo sapiens, UniProt Q9Y603 1-341)
T8 sequence: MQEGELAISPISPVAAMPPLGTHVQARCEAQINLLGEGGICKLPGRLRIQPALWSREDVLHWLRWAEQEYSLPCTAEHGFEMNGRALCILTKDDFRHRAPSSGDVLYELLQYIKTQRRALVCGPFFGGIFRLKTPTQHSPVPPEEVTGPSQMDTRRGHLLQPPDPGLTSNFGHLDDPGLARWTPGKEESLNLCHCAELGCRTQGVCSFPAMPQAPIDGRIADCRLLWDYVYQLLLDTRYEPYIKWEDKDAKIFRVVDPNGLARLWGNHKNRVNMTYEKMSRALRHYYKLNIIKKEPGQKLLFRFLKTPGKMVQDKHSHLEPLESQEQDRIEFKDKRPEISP
Outline: as §1

ETV3 = target: T9, ETV3 (Homo sapiens, UniProt P41162-2 1-143)
T9 sequence: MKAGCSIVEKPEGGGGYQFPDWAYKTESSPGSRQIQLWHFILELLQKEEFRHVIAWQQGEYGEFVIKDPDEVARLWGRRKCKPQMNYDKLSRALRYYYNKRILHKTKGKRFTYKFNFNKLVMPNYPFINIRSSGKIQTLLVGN
Outline: as §1

ETV6 = ETV6 (Homo sapiens, UniProt P41212 1-452)
Outline: as §1

Sequence of ETV1 (P50549 whole entry): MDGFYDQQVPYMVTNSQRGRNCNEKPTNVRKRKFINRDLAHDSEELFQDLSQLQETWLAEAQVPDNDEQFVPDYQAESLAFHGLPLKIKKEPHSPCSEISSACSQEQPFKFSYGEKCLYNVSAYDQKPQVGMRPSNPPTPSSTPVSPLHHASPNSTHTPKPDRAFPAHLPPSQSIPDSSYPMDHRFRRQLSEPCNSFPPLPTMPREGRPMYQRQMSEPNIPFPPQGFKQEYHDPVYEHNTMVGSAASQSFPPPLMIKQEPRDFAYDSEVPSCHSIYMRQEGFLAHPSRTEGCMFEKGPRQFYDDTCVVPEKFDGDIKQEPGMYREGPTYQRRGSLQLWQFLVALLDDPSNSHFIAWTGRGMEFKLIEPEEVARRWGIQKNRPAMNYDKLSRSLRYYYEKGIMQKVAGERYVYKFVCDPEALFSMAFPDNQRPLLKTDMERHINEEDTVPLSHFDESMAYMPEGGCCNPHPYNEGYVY
Sequence of ETV6 (P41212 whole entry): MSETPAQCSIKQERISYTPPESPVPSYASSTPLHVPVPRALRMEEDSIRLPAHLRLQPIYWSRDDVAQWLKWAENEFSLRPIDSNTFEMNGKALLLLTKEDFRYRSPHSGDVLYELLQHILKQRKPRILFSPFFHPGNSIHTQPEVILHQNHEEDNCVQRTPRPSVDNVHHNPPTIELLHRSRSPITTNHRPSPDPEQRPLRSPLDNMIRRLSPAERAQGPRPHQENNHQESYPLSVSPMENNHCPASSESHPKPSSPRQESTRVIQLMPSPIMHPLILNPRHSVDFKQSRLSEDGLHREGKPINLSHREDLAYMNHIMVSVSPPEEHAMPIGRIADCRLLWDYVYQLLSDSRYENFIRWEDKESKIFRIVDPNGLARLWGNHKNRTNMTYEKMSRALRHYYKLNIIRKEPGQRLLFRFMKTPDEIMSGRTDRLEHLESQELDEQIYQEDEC
Sequence of ETV5 (P41161 whole entry): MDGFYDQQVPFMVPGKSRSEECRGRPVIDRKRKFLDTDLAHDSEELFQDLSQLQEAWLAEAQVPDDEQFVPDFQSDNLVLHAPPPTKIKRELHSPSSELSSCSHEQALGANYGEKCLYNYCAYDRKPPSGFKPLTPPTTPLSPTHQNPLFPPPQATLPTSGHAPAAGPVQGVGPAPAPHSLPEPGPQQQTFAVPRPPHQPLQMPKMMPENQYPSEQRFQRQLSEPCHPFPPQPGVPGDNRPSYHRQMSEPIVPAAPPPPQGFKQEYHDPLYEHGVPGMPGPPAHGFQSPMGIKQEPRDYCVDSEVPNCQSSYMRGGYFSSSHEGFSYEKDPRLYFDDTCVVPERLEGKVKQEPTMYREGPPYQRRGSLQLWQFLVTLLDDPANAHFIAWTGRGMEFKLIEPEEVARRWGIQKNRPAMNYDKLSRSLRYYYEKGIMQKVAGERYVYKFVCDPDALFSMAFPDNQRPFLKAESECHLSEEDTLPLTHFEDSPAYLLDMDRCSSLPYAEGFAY

TCAGTT
binding signal (ELK1): 1.03 fold enrichment (6-mer frequency, TF over GST control) | binding signal (ERG): 1.03 fold enrichment (6-mer frequency, TF over GST control) | binding signal (ETV5): 1 fold enrichment (6-mer frequency, TF over GST control) | binding signal (ELK4): 1.08 fold enrichment (6-mer frequency, TF over GST control) | binding signal (ETV2): 1.05 fold enrichment (6-mer frequency, TF over GST control) | binding signal (ETV1): 1.04 fold enrichment (6-mer frequency, TF over GST control) | binding signal (ETV3L): 1.05 fold enrichment (6-mer frequency, TF over GST control) | binding signal (ETS2): 1.04 fold enrichment (6-mer frequency, TF over GST control) | binding signal (SPDEF): 1.04 fold enrichment (6-mer frequency, TF over GST control) | binding signal (ETV7): 1.02 fold enrichment (6-mer frequency, TF over GST control) | binding signal (ETV3): 1.05 fold enrichment (6-mer frequency, TF over GST control) | binding signal (ETV6): 1.03 fold enrichment (6-mer frequency, TF over GST control)
